From PubChem BioAssay AID488975 (Johns Hopkins Ion Channel Center, 2010)
Among all 310,000 compounds or so, about 2,600 (0.84%) were called active.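 How the source made its calls: active means B-score over 3 SD under the library average, and starting fluorescence ratio not unusually high; inactive means the rest.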 Only a selection was taken, and actives are over-represented in it overall.

Each compound was assayed against High affinity choline transporter 1 (Homo sapiens) (UniProt Q9GZV3) (assay: inhibitors of human choline transporter CHT (AID 488975;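 on B-score: choline stimulus applied at its EC90 after an EC20 pre-addition; B-score computed on integrated fluorescence ratio after choline addition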)). Details: CHT-expressing cells, membrane potential dye, choline response, at 10 µM; hits give low values.
High affinity choline transporter 1 (Homo sapiens), sequence (Q9GZV3 whole entry, looked up): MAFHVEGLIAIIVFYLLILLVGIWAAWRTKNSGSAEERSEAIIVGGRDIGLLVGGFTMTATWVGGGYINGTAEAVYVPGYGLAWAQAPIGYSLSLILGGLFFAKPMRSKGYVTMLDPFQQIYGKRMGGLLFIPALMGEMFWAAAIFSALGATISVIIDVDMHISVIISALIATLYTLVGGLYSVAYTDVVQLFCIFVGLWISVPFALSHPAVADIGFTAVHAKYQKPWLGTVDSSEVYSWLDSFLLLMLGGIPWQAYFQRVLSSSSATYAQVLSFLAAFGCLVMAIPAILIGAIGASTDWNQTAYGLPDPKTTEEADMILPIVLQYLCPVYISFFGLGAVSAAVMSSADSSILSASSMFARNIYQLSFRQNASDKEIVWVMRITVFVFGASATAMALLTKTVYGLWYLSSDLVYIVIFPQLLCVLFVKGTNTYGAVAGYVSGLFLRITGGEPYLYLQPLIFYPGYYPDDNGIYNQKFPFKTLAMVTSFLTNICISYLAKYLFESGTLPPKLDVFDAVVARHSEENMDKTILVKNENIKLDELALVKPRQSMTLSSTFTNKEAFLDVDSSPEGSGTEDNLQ

Structure (SMILES)	B-score
Cc1c(NC(=S)Nc2ccccc2)c(=O)n(-c2ccccc2)n1C	inactive
O=S(=O)(O)Oc1c[nH]c2ccccc12	inactive
O=C(Cn1ncc2c3ccccc3n(Cc3ccccc3)c2c1=O)NCCCN1CCOCC1	-8.06 (active)
COCCNc1nc(N)c([N+](=O)[O-])c(N2CCCCCC2)n1	inactive
CCc1nc(C)cn1S(=O)(=O)c1cc([N+](=O)[O-])ccc1Cl	-5.38 (active)
O=C(Nc1cccnc1)c1cccc(S(=O)(=O)N2CCCC2)c1	inactive
CCCCCCCNC(=O)C1(CC2CC(c3cccc(Br)c3)=NO2)CCN(C(=O)c2cc(OCC)c(OCC)c(OCC)c2)CC1 (stereo unspecified)	inactive
COc1ccc(S(=O)(=O)N(CC(=O)N/N=C/c2ccc(C(=O)O)cc2)Cc2ccccc2)cc1OC	inactive
COc1ccc(CCNc2cc(N3CCN(C(=O)c4ccccc4OC)CC3)ccc2[N+](=O)[O-])cc1OC	inactive
CCN1C(=O)[C@H]2[C@@H](c3ccc(C)cc3)N3C(=O)N(c4cccc(Br)c4)C(=O)[C@@]3(CC)[C@H]2C1=O	inactive
CCOC(=O)N1CCN(CC(=O)c2c(C)[nH]c3ccccc23)CC1	inactive
Cc1ccc2c(C)c(C(=O)N3CCC(N4CCC(C(=O)NC5CC5)CC4)CC3)oc2c1	-8.96 (active)
O=C(NCCC1CCCCN1S(=O)(=O)c1cccs1)C(=O)Nc1ccc(F)cc1F (stereo unspecified)	inactive
CCN(CC)CCC(c1cc(OC)c(OC)c(OC)c1)c1c(OC)cc(OC)c2c(-c3ccccc3)cc(=O)oc12 (stereo unspecified)	inactive
CC1CCCC(NC(=O)c2cccc(N3CCCC3=O)c2)C1C (stereo unspecified)	-5.25 (active)
Cc1cc(NS(=O)(=O)c2ccc(NC(=O)c3cccnc3)cc2)nc(C)n1	inactive
COc1ccc(Cl)cc1NC(=O)CN(C)C(=O)c1cc2ccccc2cc1OC	inactive
CCCn1c(=S)[nH]c2ccc(C(F)(F)F)cc21	inactive
CC(C)n1cnc2c(Nc3cccc(Cl)c3)nc(N(CCO)CCCO)nc21	-7.57 (active)
CCc1noc(C)c1C(=O)Oc1ccc(N(C)S(=O)(=O)c2ccc(C)c(C)c2)cc1	inactive
CC1CCN(C(=O)c2cccc(S(=O)(=O)N3CCCc4ccccc43)c2)CC1	inactive

Structure (SMILES)	B-score
CCCCCN(C(=O)CCC(=O)OCC(=O)NC1CCC(C)CC1)c1c(N)n(CCCC)c(=O)[nH]c1=O (stereo unspecified)	inactive
CS(=O)(=O)N1CCN(c2ccc(C(=O)NC3C4CC5CC(C4)CC3C5)cc2[N+](=O)[O-])CC1 (stereo unspecified)	inactive
Cc1ccc(-c2nn(-c3ccccc3)cc2C(=O)NCCCN2CCCC2=O)cc1	inactive
COc1cccc(-c2nn(-c3ccccc3)cc2/C=C(\C#N)C(=O)NCCCn2ccnc2)c1	-6.63 (active)
COc1ccc(S(=O)(=O)N2CCCC2CNC(=O)C(=O)NC2CC2)cc1 (stereo unspecified)	inactive
O=C(/C=C\c1cn(-c2ccccc2)nc1-c1cccs1)N1CCOCC1	inactive
COc1ccc(N2C(=O)CC(SC(C)C)C2=O)cc1 (stereo unspecified)	inactive
CC1=NNC(=O)C1Cc1c(Cl)cccc1Cl (stereo unspecified)	inactive
O=C(N/N=C/c1cc(Br)c(O)c([N+](=O)[O-])c1)C(O)(c1ccccc1)c1ccccc1	inactive
CCOC(=O)C1CCN(C(=O)c2oc3ccc(S(=O)(=O)N4CCCCCC4)cc3c2C)CC1	inactive
CCCn1c(C)cc(/C=C(\C#N)C(=O)OCC(=O)N(C)c2c(N)n(Cc3ccccc3)c(=O)[nH]c2=O)c1C	inactive
C/C(=N\Nc1nc2ccccc2[nH]1)c1cccs1	-6.15 (active)
C=CCn1cnc2scc(-c3ccccc3)c2c1=O	inactive
N#CCN(C(=O)COC(=O)C1CC2CCCC(C1)C2=O)c1ccccc1 (stereo unspecified)	inactive
COCCNC(=O)c1ccc(Cn2c(SCC(=O)NCC3CCCO3)nc3ccc(Br)cc3c2=O)cc1 (stereo unspecified)	inactive
CCN(CC)c1ccc(NC(=O)c2ccc(=O)[nH]c2)cc1S(=O)(=O)Nc1ccc(OC)cc1	inactive
O=C1/C(=C/c2ccc(F)cc2)SC(=S)N1NS(=O)(=O)c1ccccc1	-6.62 (active)
O=C(NCc1ccccn1)Nc1ccc(F)cc1	inactive
O=C(Nc1ccc2c(c1)CCC2)c1cccc(S(=O)(=O)N2CCN(c3ccc(F)cc3)CC2)c1	inactive
COc1ccc(-c2cc(C(=O)N/N=C/c3cccnc3)c3ccccc3n2)c(OC)c1	inactive
COc1cccc(NC(=O)CSc2nccn(-c3ccc4c(c3)OCCO4)c2=O)c1	inactive

Structure (SMILES)	B-score
CCOc1ccccc1Nc1ccc(C(=O)O)cc1[N+](=O)[O-]	inactive
COc1ccc(NC(=O)c2sc(N)nc2-c2ccccc2)cc1	-8.57 (active)
CCCn1c2ccccc2c2cnn(CC(=O)NCCCN3CCCCC3CC)c(=O)c21 (stereo unspecified)	-7.41 (active)
COc1ccc(CCNC(=O)C(=O)NCC2OCCN2S(=O)(=O)c2cccs2)cc1OC (stereo unspecified)	inactive
CCN(CC)CCC(c1ccc2c(c1)OCO2)c1c(OC)cc(OC)c2c(-c3ccccc3)cc(=O)oc12 (stereo unspecified)	-6.84 (active)
CN(C(=O)c1cc2c(=O)n3ccccc3nc2s1)C1CCCCC1	inactive
Cc1ccc(CSCC(N)C(=O)O)cc1 (stereo unspecified)	inactive
CCOC(=O)N1CCN(C(=O)C2CCN(S(=O)(=O)c3cc(Cl)ccc3OCC)CC2)CC1	inactive
Cc1c(Cl)cccc1NC(=O)NCc1ccc(C)n1C	inactive
CCCCC(=O)NNC(=S)NC(=O)C(c1ccccc1)c1ccccc1	-10.8 (active)
CCS(=O)(=O)C1=NSC2=NC(=O)/C(=C\c3cc(C)n(-c4cccc(OC)c4)c3C)C(=N)N21	inactive
Cc1ccc(SCC(=O)Nc2nncs2)cc1	inactive
CC(C)c1ccc(NC(=O)C2CCCN(S(=O)(=O)c3cccnc3)C2)cc1 (stereo unspecified)	inactive
Cn1cc([N+](=O)[O-])c(C(=O)Nc2cnn(Cc3ccc(F)cc3)c2)n1	inactive
COc1ccc(C(CNC(=O)c2cccc(NS(=O)(=O)c3ccc(C)c(F)c3)c2)N2CCCC2)cc1 (stereo unspecified)	-5.37 (active)
CCOC(=O)C1C(c2ccc(Cl)cc2)NC(=S)NC1(O)C(F)(F)F (stereo unspecified)	inactive
CC(C)CC(=O)Nc1nnc(S(=O)(=O)N(C)c2ccc(Cl)cc2)s1	inactive
COc1ccc(C(=O)NC(=S)NNC(=O)CCc2ccccc2)cc1	-5.23 (active)
CCOC(=O)N1CCN(S(=O)(=O)c2ccc(OC)cc2)CC1	inactive
